# Compound activity as filed in PubChem BioAssay.
# 3T3 cytotox: kills NIH 3T3 cells; NIH 3T3 viability, CellTiter-Glo ATP luminescence, 48-72 h; Potency, µM (top dose mostly 96.7 µM), without a hit: at the top dose activity change, negative = cytotoxicity, usual class: inhibitors; 94,000 compounds, 4.3% hits; also: % is scaled to controls: 0 for no effect and ±100 for the full control effect; nearly all actives have a fitted effect of over 55% in size
#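 Cytotoxicity is measured as loss of cellular ATP: NIH 3T3 cells (400/well) are exposed to compound for 48 or 72 hr at 37 °C, then CellTiter-Glo luminescence is imaged after 10 min at room temperature.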
# HEK293 tox: HEK 293 cell cytotoxicity; HEK 293 viability, ATP luminescence (CellTiter-Glo), 48-72 h; Potency, µM (titrated, usually from 115 µM), for inactives: at the highest dose activity change, negative = cytotoxicity, most hits filed as inhibitors; 94,000 compounds, 6.6% hits; also: % is scaled to controls: 0 for no effect and ±100 for the full control effect; nearly all actives have a fitted effect of over 60% in size
#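 Viability of HEK 293 cells, plated at 250 cells/well, was judged by cellular ATP after compound treatment for 48 or 72 hr. Luminescence was imaged 10 min after CellTiter-Glo addition at room temperature.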
# FLuc inh: inhibitors of firefly (Photinus pyralis) luciferase; P08659; purified P. pyralis luciferase, luminescence, biochemical; Potency, µM (titrated, usually from 115 µM), usual class: inhibitors; 76,000 compounds, 2.5% hits; AID 1347043; also: % is scaled to controls: 0 for no effect and ±100 for the full control effect; nearly all actives have a fitted effect of over 65% in size
#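 Inhibitors were tested against purified firefly luciferase in a biochemical, low-substrate format (both substrates at 10uM) and luminescence measured with a CCD imager.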
# NPR1 antag: blocks ANP-stimulated signaling of human Npr1 receptor; Potency, µM (titrated, usually from 46.3 µM), for inactives: top-dose activity change, negative = inhibition, actives largely listed as inhibitors; 76,000 compounds, 1.6% hits; P16066; HEK293 hNpr1 GloSensor cGMP, ANP-stimulated luminescence; calls by dose curve; also: % is scaled to controls: 0 for no effect and ±100 for the full control effect; nearly all actives have a fitted effect of over 60% in size
#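 Compound pre-incubated 30 min at room temperature on GloSensor-loaded HEK293 cells stably carrying hNpr1 and the pGS-40F cGMP biosensor. Stimulation uses hNppA at 0.1 nM final; luminescence is taken at baseline and 20 min post-agonist.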
# Npr1 antag conf: confirmation of human Npr1 natriuretic peptide receptor antagonists; shares compounds with NPR1 antag; Potency, µM (top dose mostly 57.6 µM), for inactives: top-dose activity change, negative = inhibition, actives largely listed as inhibitors; AID 1347044; HEK293 hNpr1 cGMP GloSensor luminescence, ANP-stimulated; 1,400 compounds, 76% hits; calls by dose curve; also: nearly all actives have a fitted effect of over 70% in size
# Npr2 selectivity: selectivity test of Npr1 antagonists against human Npr2. shares compounds with NPR1 antag. HEK293 hNpr2 GloSensor cGMP luminescence, CNP-stimulated. Potency, µM (series often up to 57.6 µM), without a hit: at the highest dose activity change, negative = inhibition, actives largely listed as inhibitors. 1,400 compounds, 67% hits. AID 1347046; calls by dose curve; also: nearly all actives have a fitted effect of over 70% in size
# Target sequence (P20594 whole entry, looked up): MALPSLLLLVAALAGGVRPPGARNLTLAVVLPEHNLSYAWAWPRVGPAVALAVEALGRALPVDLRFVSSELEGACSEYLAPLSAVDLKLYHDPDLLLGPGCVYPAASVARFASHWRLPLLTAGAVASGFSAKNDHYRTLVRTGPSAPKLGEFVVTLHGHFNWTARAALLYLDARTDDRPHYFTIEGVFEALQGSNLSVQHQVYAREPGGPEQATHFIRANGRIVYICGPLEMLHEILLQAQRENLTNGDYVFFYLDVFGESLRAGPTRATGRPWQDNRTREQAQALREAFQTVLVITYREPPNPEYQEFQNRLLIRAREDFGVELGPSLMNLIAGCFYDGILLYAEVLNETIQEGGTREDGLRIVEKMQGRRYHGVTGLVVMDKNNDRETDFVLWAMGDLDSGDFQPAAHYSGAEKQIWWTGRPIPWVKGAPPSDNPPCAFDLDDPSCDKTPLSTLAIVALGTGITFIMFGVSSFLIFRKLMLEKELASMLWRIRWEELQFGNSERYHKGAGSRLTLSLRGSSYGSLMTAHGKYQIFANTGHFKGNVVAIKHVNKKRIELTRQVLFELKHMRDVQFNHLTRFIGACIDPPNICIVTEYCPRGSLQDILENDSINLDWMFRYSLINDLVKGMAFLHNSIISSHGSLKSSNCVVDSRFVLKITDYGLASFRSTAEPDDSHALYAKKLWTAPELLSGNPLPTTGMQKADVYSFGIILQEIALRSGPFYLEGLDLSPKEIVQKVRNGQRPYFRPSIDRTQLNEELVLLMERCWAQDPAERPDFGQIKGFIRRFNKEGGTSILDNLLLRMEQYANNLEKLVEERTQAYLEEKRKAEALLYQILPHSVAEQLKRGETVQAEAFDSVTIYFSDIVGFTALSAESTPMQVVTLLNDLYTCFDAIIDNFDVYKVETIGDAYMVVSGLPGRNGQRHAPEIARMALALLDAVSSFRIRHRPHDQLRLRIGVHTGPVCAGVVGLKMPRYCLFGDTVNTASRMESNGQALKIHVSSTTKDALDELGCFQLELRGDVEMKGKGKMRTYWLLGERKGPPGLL
# FLuc counter: counter-screen for Npr1 antagonists: firefly luciferase inhibitors; 1,400 compounds, 0.7% hits; Potency, µM (series often up to 57.6 µM), inactives show at the highest dose activity change, negative = inhibition, usual class: inhibitors; purified FLuc enzyme, luminescence, Km substrate; AID 1347047; shares compounds with NPR1 antag; also: 0% is about no effect
# GloSensor cGMP: counter-screen for Npr1 antagonists: GloSensor control cell line | 1,400 compounds, 69% hits | Potency, µM (doses to about 57.6 µM), for the others: at the top dose activity change, negative = inhibition, usual class: inhibitors | AID 1347051 | HEK293 GloSensor cGMP, SNP-stimulated, luminescence | shares compounds with NPR1 antag; calls by dose curve; also: % is scaled to controls: 0 for no effect and ±100 for the full control effect; nearly all actives have a fitted effect of over 70% in size
# Starred values were filed as active, the others as inactive; i = inactive; u = inconclusive; x = no result shown; [ ] = remark or other dose. In the library only some 11% were active in any assay of this set; here they are far more common. Unless noted, calls follow the shape of the dose curve; as a rule, active = well fitted curve in the direction sought with a large enough effect; inconclusive = small, poorly fitted or top-dose-only effect, or another doubt; inactive = no such curve, though single readings can be large; an effect the other way counts as inactive or inconclusive. Potency is read from the fitted curve at half-maximal effect.
SMILES,3T3 cytotox,HEK293 tox,FLuc inh,NPR1 antag,Npr1 antag conf,Npr2 selectivity,FLuc counter,GloSensor cGMP
COc1ccc2c(c1)OC[C@@H]1CN(CCC#N)C(=O)CCN(C(=O)c3ccccc3OC)[C@H]21,u,i,x,x,x,x,x,x
COC[C@@H]1CN(Cc2c(OC)cccc2OC)C[C@H]1c1ccncc1,u,35.5µM*,i,6.31µM*,15.3µM*,15.3µM*,-0.1%,13.7µM*
COc1ccc(NC(=O)c2ccc(-c3nnc4ccc(NC(=O)C5CCC5)cn34)cc2)cc1,-3.7%,u,i,-30.2%,u,-28.9%,-19.0%,-23.1%
COc1ccc(OC)c(NC(=O)N2CCCN(C)c3ccccc32)c1,u,u,i,u,u,12.2µM*,0.2%,-1.9%
Cc1ccc2c(ccn2CCNC(=O)C[C@H]2NC(=O)c3ccccc3NC2=O)c1,i,7.6%,i,0.8%,x,x,x,x
O=C(Nc1nccs1)c1ccc2c(c1)OCCN(c1ccccc1)C2,u,-25.7%[172 µM],u,-17.6%[70.6 µM],x,x,x,x
N#Cc1ccc(NC(=S)N[C@H]2CO[C@H]3[C@@H]2OC[C@H]3OC(=O)Nc2ccccc2)cc1,u,35.5µM*,i,22.4µM*,17.7µM*,22.2µM*,-7.5%[86.2 µM],17.7µM*
Cc1ccc2nc(C3CCCN(Cc4cccc(-c5cccs5)c4)C3)[nH]c(=O)c2c1 (stereo not drawn),u,u,i,u,x,x,x,x
CC1=C(C(=O)OC(C)C)C(c2ccccc2C)N2C(CC(=O)NCC3CC3)=CSC2=N1 (stereo not drawn),u,10µM*,i,u,u,u,-0.7%,u
COc1ccc(C(=O)N2CCCN(c3cc(-c4ccc(Br)cc4)[nH]n3)CC2)cc1F,22.4µM*,39.8µM*,i,11.2µM*,21.7µM*,19.3µM*,-2.7%,15.3µM*
CC[C@H]1CN(S(=O)(=O)c2c(C)noc2C)CC[C@H]1CC(=O)NCc1ccc(F)cc1,-10.2%,u,i,-15.3%,x,x,x,x
CN(C)C[C@H]1O[C@H](Cc2cc(-c3cccc(O)c3)on2)CC[C@@H]1O,-8.9%[174 µM],-28.9%[172 µM],i,28.2µM*,u,-18.9%[86.2 µM],-15.8%[86.2 µM],u
O=C(Nc1ccccc1)Nc1cnc2c(c1)CCC2,-27.8%,-6.8%,x,x,x,x,x,x
Cc1noc(-c2ccco2)c1C(=O)NCc1cccc2ccccc12,u,u,i,12.6µM*,24.3µM*,u,2.7%,30.6µM*
O=C(O)CCC(=O)N1Cc2ccccc2CC2(CCCN2CC2CCNC2)C1 (stereo not drawn),-7.1%,-6.3%,x,x,x,x,x,x
Cc1cccc(N2CCN(C(=O)CC3CCCCN(Cc4ccccc4)C3=O)CC2)c1 (stereo not drawn),u,u,i,12.6µM*,19.3µM*,21.7µM*,-0.8%,21.7µM*
COc1ccc(-c2nc3cc(C)ccc3cc2CN2CCC(N(C)C)C2)cc1 (stereo not drawn),u,u,u,1.9%,x,x,x,x
CC(C)(C)COC(=O)N1CC(=O)N(CCCc2ccccc2)CC(O)C1 (stereo not drawn),u,-25.6%,x,x,x,x,x,x
CCCC1=Nc2cc(C(=O)NCCc3ccc(OC)c(OC)c3)ccc2Sc2ccccc21,u,u,i,u,u,u,1.3%,u
CCN1CCN(C(=O)C2CCN(c3ccnc4ccnn34)CC2)CC1,-33.2%[138 µM],u,x,x,x,x,x,x
COc1ccc(C(=O)N2CCCN(c3cc(-c4ccc(Cl)cc4)[nH]n3)CC2)cc1F,25.1µM*,u,i,u,24.3µM*,21.7µM*,2.8%,24.3µM*
Clc1ccccc1C1(c2ccnc(NCc3ccccn3)n2)CCNCC1,-27.0%,u,i,-0.7%,x,x,x,x
CC(=O)NCCC(=O)N1Cc2ccccc2CC2(CCCN2CCc2ccc(C)cc2)C1 (stereo not drawn),-1.0%,-22.6%,x,x,x,x,x,x
COc1ccc(NC(=O)N2C[C@@H](F)C[C@H]2C(=O)N2CCCCC2)cc1F,0.8%,-2.2%,i,2.8%,x,x,x,x
O=C(Nc1ccc(Oc2ccccc2)cc1)O[C@@H]1CO[C@H]2[C@@H]1OC[C@@H]2NC(=O)c1ccc(C(F)(F)F)cc1,u,u,i,11.2µM*,21.7µM*,13.7µM*,-1.5%,15.3µM*
SMILES,3T3 cytotox,HEK293 tox,FLuc inh,NPR1 antag,Npr1 antag conf,Npr2 selectivity,FLuc counter,GloSensor cGMP
O=C(N[C@H]1CO[C@H]2[C@@H]1OC[C@@H]2n1nnnc1Oc1ccccc1)c1ccc(C(F)(F)F)cc1,u,u,i,10µM*,10.9µM*,12.2µM*,-1.4%,9.68µM*
O=C(c1cc(F)ccc1Cl)N1CCC(Cc2nc(-c3ccc(F)cc3)no2)CC1,u,u,i,7.08µM*,9.68µM*,10.9µM*,0.1%,8.62µM*
O[C@H]1CC[C@@H](Cc2cc(CN3CCOCC3)on2)O[C@@H]1CNCc1ccccc1,-8.1%[138 µM],-12.6%[172 µM],i,-0.1%[70.6 µM],x,x,x,x
Cc1cc(F)ccc1NC(=O)c1cc2n(n1)CC(c1ccc(Cl)cc1)OC2 (stereo not drawn),u,u,i,15.8µM*,27.3µM*,21.7µM*,0.4%,24.3µM*
O=C(c1cnccn1)N1CCCC(n2cc(-c3nc(-c4ccccc4)no3)nn2)C1 (stereo not drawn),-17.2%,-24.2%,i,-20.3%,x,x,x,x
Cc1ccc(S(=O)(=O)N2CCc3c(C(=O)NCc4ccccn4)cccc32)cc1,u,u,i,11.2µM*,24.3µM*,24.3µM*,-7.5%,30.6µM*
CCOc1ccccc1C(=O)NC1CCN(c2cc(C(F)(F)F)nc(C)n2)CC1,u,u,i,u,24.3µM*,u,2.1%,24.3µM*
O=C(NCc1ccc(Cl)cc1)c1ccc2oc(-c3ccnc(Cl)c3)nc2c1,-7.4%,i,x,x,x,x,x,x
COC(=O)c1cccc(NC(=S)N[C@H]2CO[C@H]3[C@@H]2OC[C@H]3OC(=O)Nc2cccc(C(F)(F)F)c2)c1,u,44.7µM*,i,u,27.3µM*,21.7µM*,-4.7%,21.7µM*
COc1ccc(OC)c(CN2CCCn3nc(C)c(-c4ccccc4C(C)C)c32)c1,35.5µM*,63.1µM*,i,-26.9%[70.6 µM],39.6µM*,39.6µM*,1.9%[86.2 µM],u
COc1ccc(CN2CCc3nc(C(=O)NCCOc4ccccc4)oc3CC2)cn1,u,u,i,u,44.4µM*,u,-0.8%[86.2 µM],u
